Bioassay records (PubChem)
Most compounds without a hit are left out; they make up all but 1.8% or so of the library.
NPR2 activator: GC-B (human) receptor activation; HEK293-GC-B cells, CNP EC30, cGMP TR-FRET; 0% at EC30 CNP, 100% saturating CNP; activation, % at 10 µM; hit rate 0.11% among 370,000; AID 1920062;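 active = activation at 10 µM reaching about 35% in either raw or pattern-adjusted values, limit read from the data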
Granule exo inh: lytic granule exocytosis inhibition; TALL-104 LAMP-1 surface exposure, flow cytometry; cells stimulated with thapsigargin and PMA; inhibition, % at 10 µM; hit rate 0.66% among 360,000; AID 651702;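 active = inhibition above about 55%, limit read from the data; inconclusive = no clear call, values can overlap the other calls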
NPR1 activator: GC-A (human) enzyme activation; hit rate 0.14% among 370,000; AID 1671463; HEK293 GC-A cells, cGMP TR-FRET, EC30 ANP; 0% at EC30 ANP, 100% saturating ANP; activation, % at 10 µM; P16066; in the data active = activation above about 40%
Myeloid diff 2: promotes myeloid progenitor differentiation | calls only at 10 µM | hit rate 1% among 360,000 | ER-HoxA9 myeloid progenitors, lysozyme-GFP differentiation, flow cytometry | AID 624256;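 active = normalized GFP-positive differentiation at or above the plate's own cutoff, the solvent-only control mean plus 3 SD; inconclusive = no clear call, values can overlap the other calls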;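 also: cells exposed to compound for four days before flow analysis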
Myeloid diff: promotes myeloid progenitor differentiation; shares compounds with Myeloid diff 2; ER-HoxA9 myeloid progenitors, GFP/Mac1 double-positive flow; calls only; hit rate 2% among 2,300; AID 651706;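 active = share of green or green-and-red cells above 9 and 9% in run 1 or 4 and 3% in run 2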
GFP autofluor: flagged as fluorescent in myeloid differentiation counter-screen | ER-HoxA9 myeloid progenitors, no estrogen, GFP autofluorescence flow cytometry; vehicle wells 0%, positive control 100% | fluorescence response, % (no concentration beside the values) | hit rate 7.4% among 2,300 | shares compounds with Myeloid diff 2;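 active = over 5% cells positive for green fluorescent reporter, or over 2% positive for both it and APC stain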;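 also: range taken on the double positive population between DMSO and positive control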
The depositor's hits bear a star; i = inactive; u = inconclusive; x = no result given; + = active, no number.

SMILES | NPR2 activator | Granule exo inh | NPR1 activator | Myeloid diff 2 | Myeloid diff | GFP autofluor
C[C@@H]1C(=O)N2N=Cc3ccccc3[C@H]2N2N=Cc3ccccc3[C@@H]12 | -6 | x | 0 | x | x | x
COc1cccc(-c2nnc3n2N=C(c2cc(OC)ccc2OC)CS3)c1 | 12 | 15 | 18 | + | i | 11*
Cc1cccc(C)c1NC(=O)Cn1nnc(-c2ccc(CN3CCC(C)CC3)cc2)n1 | 0 | -4 | 0 | i | x | x
CC(=O)Nc1ccc(N(C(=O)Cc2c[nH]c3ccccc23)C(C(=O)NC2CCCCC2)c2ccco2)cc1 (stereo not given) | 0 | -2 | 1 | i | x | x
C=CCN1[C@H](Cc2ccccc2)COc2cccc(N3CCCC3)c2S1(=O)=O | -2 | x | 8 | x | x | x
CCOC(=O)C1(CCOc2ccccc2)CCN(CC=C(C)C)CC1 | 2 | -2 | 1 | + | x | x
CN1C(=O)/C(=C/c2cn(CC(=O)N3CCCCC3)c3ccccc23)NC1=S | 3 | -2 | 8 | + | i | 97*
N=c1c(C(=O)NC2CCCCC2)cc2c(=O)n3ccccc3nc2n1Cc1cccnc1 | 0 | 14 | 13 | + | x | x
COc1cccc(-n2cc(CN(C)Cc3nc(Cc4cccc(F)c4)no3)cn2)c1 | 1 | -5 | -2 | i | i | 0
COc1ccc(/C=C2\SC(=S)N(NS(=O)(=O)c3ccc(C)cc3)C2=O)c(OC)c1 | -2 | -1 | 1 | i | i | 0
CCOc1cc(CNc2ccccc2)cc(Br)c1OCC(=O)NC(C)(C)C | 6 | -1 | -4 | i | x | x
O=C(O)[C@@H]1Cc2ccccc2N1 | -4 | 6 | -3 | + | i | 5.4*
CC1=NN(C(C#N)c2ccc(F)cc2)C(C)(C)C1 (stereo not given) | 3 | -2 | 4 | + | i | 0
O=C(c1ccccc1)c1ccc(C(=O)N2CCN(c3ccccc3Cl)CC2)cc1 | 4 | -3 | 1 | i | i | 0
CCC(C(=O)NC1CCCC1)n1c2ccccc2c2nc(=O)cc(C)n21 (stereo not given) | -10 | -1 | -6 | i | x | x
Cc1ccc(C=Nc2ccc(N(C)C)cc2)o1 | -27 | 0 | -9 | i | i | 0
Cc1ccc(NC(=O)CCC(=O)Nc2nnc(C3CCCCC3)s2)cc1 | 3 | -8 | 5 | + | x | x
Cc1ccccc1CS(=O)(=O)Cc1ccc(C(=O)Nc2ccccc2C)o1 | 5 | x | -2 | x | x | x
C/C(Nc1ccc(Cl)cc1)=C1/CCOC1=O | 2 | -1 | -1 | i | x | x
Cc1c(C(=O)N(C)Cc2ccc(F)cc2)sc(=O)n1Cc1ccccc1C#N | -6 | -8 | -8 | i | x | x
CCOC(=O)C1CCN(C(=O)CCc2nnc3ccc(NCc4ccco4)nn23)CC1 | -2 | -12 | 1 | + | i | 1
CCOc1ccccc1NC(=O)NC1(C(=O)NCc2cccnc2)CCCCC1 | 2 | -7 | -2 | i | i | 0
COC(=O)C1CN(Cc2ccc(Cl)cc2)CCS(=O)(=O)N1Cc1cn(Cc2ccc(C)cc2)nn1 (stereo not given) | -7 | x | -7 | x | x | x
Cc1ccc(S(=O)(=O)N2c3ccccc3C[C@H]2CC=C(c2ccccc2)c2ccccc2)cc1 | -3 | x | -3 | x | x | x
C/C(Cc1ccccc1)=N\NC(=O)CNC(=O)c1ccc(Br)cc1 | -4 | -4 | 4 | + | i | 1
SMILES | NPR2 activator | Granule exo inh | NPR1 activator | Myeloid diff 2 | Myeloid diff | GFP autofluor
CNc1ccc(C(O)(C(F)(F)F)C(F)(F)F)cc1C(O)(C(F)(F)F)C(F)(F)F | 4 | 19 | 3 | + | i | 1
CCOC(=O)C1(C)CCCN(C(=O)COc2ccccc2)C1 (stereo not given) | -4 | -6 | -1 | i | x | x
CC(=O)Nc1nc(-c2ccccc2)nc(-c2ccccc2OC(C)=O)n1 | 4 | 0 | 2 | + | i | 0
Cc1ccc(S(=O)(=O)Nc2cccc(-c3cn4ccsc4n3)c2)cc1 | -13 | -4 | -7 | i | i | 1
C#CC[N+](C)(C)CCCCCCCC | 7 | -2 | 1 | i | i | 0
Cc1ccc([C@H]2C[C@H](n3cc(C4CC4)nn3)[C@@H](O)CN2Cc2cccs2)cc1 | -8 | -1 | -2 | i | i | 1
COC(=O)C1CN(Cc2cn(CCOC(C)=O)nn2)CCS(=O)(=O)N1Cc1ccccc1 (stereo not given) | -1 | x | 4 | x | x | x
CCCCN1CC(COCc2ccccc2)Oc2cccc(N3CCCC3)c2S1(=O)=O (stereo not given) | 3 | -2 | 4 | i | i | 0
CCNC(=O)C1CCCN(C(=O)c2ccccc2F)CC1 (stereo not given) | 3 | 10 | 2 | i | x | x
CC(=O)N1CCCN(C(=O)CCn2nnc3ccccc32)CC1 | -1 | x | 2 | x | x | x
COc1ccc(C(=O)C[n+]2cccc3cc(C)ccc32)cc1 | 6 | 1 | 3 | i | i | 42*
N#CCc1nc2n(n1)Cc1ccccc1-2 | 5 | 9 | 3 | i | i | 0
CC(=O)N1N=C(c2ccc(Cl)cc2)OC1c1ccc(C(C)C)cc1 (stereo not given) | -16 | 0 | -6 | i | i | 1
COc1ccc(CCn2c(=S)[nH]c3cc(C(=O)NCc4ccco4)ccc3c2=O)cc1OC | x | 0 | x | i | i | 0
CC[C@]12c3[nH]c4ccccc4c3CCN1C(=O)C(CC(=O)NCCc1ccccn1)C[C@@H]2C(=O)N1CCN(C(=O)c2ccco2)CC1 (stereo not given in full) | 0 | 3 | 6 | i | x | x
COC(=O)[C@H]1C[C@@]2(c3ccccc3)c3ccccc3N[C@H]2N1 | 0 | x | -4 | x | x | x
FC(F)(F)c1ccccc1CN1CCCC(N2CCN(c3ccccc3)CC2)C1 (stereo not given) | 2 | 10 | 5 | i | i | 10*
O=C(COC(=O)c1ccc(NS(=O)(=O)c2cccs2)cc1O)NCc1ccccc1 | 1 | 7 | -2 | i | i | 0
COc1ccc(-c2csc(C(NC(C)=O)c3cccc(F)c3)n2)cn1 (stereo not given) | -1 | 6 | 3 | + | i | 1
O=C(Nc1cccc2ncccc12)c1ccc([N+](=O)[O-])o1 | -5 | 5 | 1 | + | i | 0
CN=C(NC)SC1CC(=O)N(c2ccccc2)C1=O (stereo not given) | 0 | 0 | 0 | i | i | 0
CC12CS(=O)(=O)CC1SC(=S)N2c1ccccn1 (stereo not given) | -2 | -2 | 1 | + | i | 0
